Bioassay records deposited in PubChem BioAssay by several laboratories.
In the library only some 2.4% were active in any assay of this set; here they are far more common.
HSP90 refold inh: inhibitors of HSP90 luciferase refolding in rabbit reticulocyte lysate; inhibition, % at 5.6 µM; AID 1789; hit rate 0.91% among 290,000; luciferase refolding luminescence, 3 h;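 active = inhibition above the screen-wide mean plus 3 SD, computed separately per campaign, cut at about 16% in these data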;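 note: inhibitors lower the luminescence because luciferase stays unfolded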
TRAIL sens C8: sensitizes caspase-8 expressing cells to TRAIL. AID 624354. inhibition (viability loss, TRAIL sensitization), % at 10 µM. NB7+C8 cells + TRAIL, ATPlite viability luminescence. hit rate 1% among 360,000;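 active = compounds causing at least 50% loss of cell viability in the single-dose screen, relative to plate controls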
STAT1 inh: STAT1 signaling inhibition; NIH 3T3 STAT1-luciferase reporter, IFN-gamma, luminescence; inhibition, % at 5.5 µM; hit rate 0.35% among 200,000; AID 920;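 active = inhibition above a set limit, the mean inhibition across all tested compounds plus 3 SD, cut at about 34% in these data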
HSF1 inh: HSF1 inhibition | activity change, negative = inhibition, % at 7.5 µM (by protocol) | NIH3T3-HGL HSE-luciferase, MG132-induced, luminescence 8 h; stronger effect = lower value | hit rate 0.77% among 300,000;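 active = more than half of replicate wells show activity change below -50%, luminescence cut by over half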;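 note: luciferase reports HSF-1 transcriptional activity via heat shock element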
PPC-1+TRAIL kill: compounds killing PPC-1 cancer cells with TRAIL present (potentiator screen, no TRAIL-free arm). PPC-1 cells + TRAIL, ATPLite viability luminescence. hit rate 0.41% among 220,000. cell killing (% activity), % at 4 µM or 5 µM;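 active = cell killing above 50% in the first pass at 4 µM, then a duplicate retest at 5 µM averaging 50% or more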
STAT3 blocker: STAT3 signaling inhibition | inhibition, % at 5.5 µM | hit rate 0.89% among 190,000 | U3A cells, IL-6 STAT3-luciferase reporter, luminescence; host cell line lacks STAT1;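 active = inhibition above the mean inhibition across all screened compounds plus 3 SD, cut at about 44% in these data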
Large screens that a line does not name were inactive.

COc1cc(Cc2ccc(N)c(OC)c2)ccc1N	none
Cc1ccc(CS(=O)(=O)c2ncc(Cl)c(C(=O)Nc3nnc(C(C)C)s3)n2)cc1	TRAIL sens C8 82.8, HSF1 inh -70.6 (no result: STAT1 inh, PPC-1+TRAIL kill, STAT3 blocker)
Cc1cccc(CS(=O)(=O)c2ncc(Cl)c(C(=O)Nc3nnc(C(C)C)s3)n2)c1	TRAIL sens C8 95.2, HSF1 inh -73.0 (no result: STAT1 inh, PPC-1+TRAIL kill, STAT3 blocker)
Cc1cccc(-c2nnc(NC(=O)c3cccs3)s2)c1	HSF1 inh -79.7
COc1ccc2oc(C(=O)Nc3nnc(C)s3)c(C)c2c1	TRAIL sens C8 70 (no result: HSP90 refold inh, STAT1 inh, HSF1 inh, PPC-1+TRAIL kill, STAT3 blocker)
CC1CC(C)CN(C(=O)c2ccc(CSc3nc4ccncc4[nH]3)cc2)C1 (centres undefined)	HSF1 inh -67
COc1cccc(-c2nc(-c3ccccn3)no2)c1OC	none
C#Cc1ccc([C@H]2C=C(C(=O)Nc3ccccc3)O[C@@H](OCc3ccc(CO)cc3)C2)cc1	TRAIL sens C8 89 (no result: HSP90 refold inh, STAT1 inh, STAT3 blocker)
CN(C)c1ccc(C=c2c3ccccc3n3c2cc(-c2ccccc2)[n+]3C)cc1	TRAIL sens C8 54.4 (no result: HSP90 refold inh, STAT1 inh, HSF1 inh, PPC-1+TRAIL kill, STAT3 blocker)
COCCN=C1NN=C(c2cc(C)n(CC3CCCO3)c2C)CS1 (centres undefined)	none
C#Cc1ccc([C@@H]2C=C(C(=O)Nc3ccccc3)O[C@H](OCC)[C@H]2CCCO)cc1	TRAIL sens C8 80 (no result: STAT3 blocker)
Fc1ccc(NC(=S)Nc2cccnc2)c(F)c1F	none
COc1cccc(S(=O)(=O)N(C)C[C@H]2OCc3cnnn3CCCC(=O)N([C@H](C)CO)C[C@@H]2C)c1	none (no result: HSP90 refold inh, STAT1 inh, HSF1 inh, PPC-1+TRAIL kill, STAT3 blocker)
O=[N+]([O-])c1cccc2nc3ccccc3c(NCCCn3ccnc3[N+](=O)[O-])c12	none (no result: HSP90 refold inh, STAT1 inh, HSF1 inh, PPC-1+TRAIL kill, STAT3 blocker)
COc1ccc(C=C2OC(=O)C(C(C)=O)=C2O)cc1	TRAIL sens C8 83.5 (no result: HSP90 refold inh, STAT1 inh, HSF1 inh, PPC-1+TRAIL kill, STAT3 blocker)
CC(C)c1ccc(-n2nc3ccc(N)cc3n2)cc1	TRAIL sens C8 67.6
CCC(=O)Nc1ccc2c(c1)Cc1cc([N+](=O)[O-])ccc1-2	none (no result: HSP90 refold inh, STAT1 inh, HSF1 inh, PPC-1+TRAIL kill, STAT3 blocker)
COCCNc1nc2cc(-c3ccc(C)cc3)sc2c(=O)n1C	none (no result: HSP90 refold inh, STAT1 inh, HSF1 inh, PPC-1+TRAIL kill, STAT3 blocker)
Cc1cc2c(cc1C)C(c1ccccc1Br)CC(=O)N2 (centres undefined)	PPC-1+TRAIL kill 53.7
Cc1occc1C(=O)O/N=C(\N)c1ccc(Cl)cc1	TRAIL sens C8 87.0 (no result: STAT1 inh, STAT3 blocker)
CCc1nc2c(OCC(=O)C(C)(C)C)cccn2c1N(C)C(=O)c1ccco1	none (no result: HSP90 refold inh, STAT1 inh, HSF1 inh, PPC-1+TRAIL kill, STAT3 blocker)
CCCCN(C)C(=O)c1sc(=O)n(Cc2ccccc2C#N)c1C	none (no result: HSP90 refold inh, STAT1 inh, HSF1 inh, PPC-1+TRAIL kill, STAT3 blocker)
CC(C)(C)OC(=O)N1CCCN(C(c2ccnc3ccccc23)c2nnnn2-c2ccc3c(c2)OCCO3)CC1 (centres undefined)	none (no result: HSP90 refold inh, STAT1 inh, HSF1 inh, PPC-1+TRAIL kill, STAT3 blocker)
O=C(CSc1nnc(NC(=O)c2ccc(F)cc2)s1)NCc1ccco1	TRAIL sens C8 56.4 (no result: STAT1 inh, PPC-1+TRAIL kill, STAT3 blocker)
Cc1[nH]n(C(N)=S)c(=O)c1N=Nc1cccc([N+](=O)[O-])c1C	none (no result: STAT1 inh, PPC-1+TRAIL kill, STAT3 blocker)
OC(c1cccc(Cl)c1)c1ncc(-c2ccc(Oc3ccccc3)cc2)[nH]1 (centres undefined)	none (no result: HSP90 refold inh, STAT1 inh, HSF1 inh, PPC-1+TRAIL kill, STAT3 blocker)
O=C(Nc1ccc(Cl)cc1)Nc1ccc2c(c1)OCO2	none (no result: STAT1 inh, PPC-1+TRAIL kill, STAT3 blocker)
COc1ccc(-c2c(N)cnc(C(=O)O)c2C)c(OCc2ccccc2)c1OC	none (no result: HSP90 refold inh, STAT1 inh, HSF1 inh, PPC-1+TRAIL kill, STAT3 blocker)
COc1ccc(-c2ccc(C(=O)NCc3ccc(N4CCN(C)CC4)cc3)c3occc23)c(C)c1	none (no result: HSP90 refold inh, STAT1 inh, HSF1 inh, PPC-1+TRAIL kill, STAT3 blocker)
CCc1ccccc1Nc1ncnc2ccccc12	none (no result: STAT1 inh, PPC-1+TRAIL kill, STAT3 blocker)
N#C/C(=C/C1=C(N2CCOCC2)C(=C/c2ccc(Cl)cc2)/CC1)C(=O)Nc1ccccc1F	none (no result: HSP90 refold inh, STAT1 inh, HSF1 inh, PPC-1+TRAIL kill, STAT3 blocker)
CC1(Oc2cccc(C#N)c2)CCN(Cc2csc3ccccc23)C1 (centres undefined)	none (no result: HSP90 refold inh, STAT1 inh, HSF1 inh, PPC-1+TRAIL kill, STAT3 blocker)
O=C(Nc1ccccc1NC(=O)c1c(F)c(F)c(F)c(F)c1F)c1c(F)c(F)c(F)c(F)c1F	TRAIL sens C8 82.2
Cc1ccc2oc(C(=O)Nc3nnc(C)s3)c(C)c2c1	none
CC(C)C[C@H](NC(=O)N1CC(=O)Nc2ccccc21)C(=O)N1CCC(C(=O)O)CC1	none (no result: STAT1 inh, PPC-1+TRAIL kill, STAT3 blocker)
CS(=O)(=O)Nc1cccc(NC(=O)C2Cc3c(-c4cccc(F)c4)ccnc3O2)c1 (centres undefined)	TRAIL sens C8 69.7 (no result: HSP90 refold inh, STAT1 inh, HSF1 inh, PPC-1+TRAIL kill, STAT3 blocker)
Cc1ccc(NC(=O)c2cccc3ccccc23)cc1	none (no result: STAT1 inh, PPC-1+TRAIL kill, STAT3 blocker)
CN=c1scc(-c2ccccc2F)n1/N=C/c1ccc[nH]1	HSP90 refold inh 85.4, TRAIL sens C8 88.1, STAT1 inh 96.7, HSF1 inh -86.9, STAT3 blocker 110.3
CCNC(=O)C1(C)CCCN(C(=O)c2nc(C)oc2C)C1 (centres undefined)	none (no result: HSP90 refold inh, STAT1 inh, HSF1 inh, PPC-1+TRAIL kill, STAT3 blocker)
Cc1ccc(-n2c(SCC(=O)NCC3CCCO3)nc3n[nH]c(C)c3c2=N)cc1Cl (centres undefined)	STAT3 blocker 45.3
c1ccc(CNc2nc(NCc3ccccc3)c3ccccc3n2)cc1	TRAIL sens C8 52.9, HSF1 inh -59.8 (no result: STAT1 inh, STAT3 blocker)
COc1ccc(-c2csc(NC(=O)c3ccccc3NS(=O)(=O)c3ccc(F)c(F)c3)n2)cc1	STAT1 inh 63.3, STAT3 blocker 78.6
O=C(OCCCN1CCOCC1)c1ccc(O)c(O)c1	HSF1 inh -65.0 (no result: STAT1 inh, STAT3 blocker)
O=C(Nc1ccccc1C(=O)N1CCCCC1)c1cccc(S(=O)(=O)N2CCOCC2)c1	none
COc1cc(OC)cc(-c2cc3nc(C)c(CCC(=O)O)c(C)n3n2)c1	HSP90 refold inh 24.6, STAT1 inh 53.5, STAT3 blocker 87.6 (no result: HSF1 inh)
O=C(Cn1nc2ccccc2n1)N/N=C/c1cc([N+](=O)[O-])ccc1O	HSF1 inh -53.3
CCN(CC)C(=O)c1cccc(-c2csc(C(C)(NC(C)=O)c3ccc(OC)cc3)n2)c1 (centres undefined)	none (no result: HSP90 refold inh, STAT1 inh, HSF1 inh, PPC-1+TRAIL kill, STAT3 blocker)
Cc1ccc(C(O)c2ncc(-c3ccc(F)cc3)[nH]2)cc1F (centres undefined)	none (no result: HSP90 refold inh, STAT1 inh, HSF1 inh, PPC-1+TRAIL kill, STAT3 blocker)
CCN(CC)c1nc(Oc2ccc(C(=O)OC)cc2)nc(N2CCOCC2)n1	none
